Assay outcomes (PubChem)
TRHR ag – agonists of human TRH receptor. P34981. TRHR cells, calcium flux fluo-8, FDSS agonist mode. activation, % at 2 µM. 0.18% of 360,000 active; further: 0% is about no effect
Target sequence (P34981 whole entry, looked up): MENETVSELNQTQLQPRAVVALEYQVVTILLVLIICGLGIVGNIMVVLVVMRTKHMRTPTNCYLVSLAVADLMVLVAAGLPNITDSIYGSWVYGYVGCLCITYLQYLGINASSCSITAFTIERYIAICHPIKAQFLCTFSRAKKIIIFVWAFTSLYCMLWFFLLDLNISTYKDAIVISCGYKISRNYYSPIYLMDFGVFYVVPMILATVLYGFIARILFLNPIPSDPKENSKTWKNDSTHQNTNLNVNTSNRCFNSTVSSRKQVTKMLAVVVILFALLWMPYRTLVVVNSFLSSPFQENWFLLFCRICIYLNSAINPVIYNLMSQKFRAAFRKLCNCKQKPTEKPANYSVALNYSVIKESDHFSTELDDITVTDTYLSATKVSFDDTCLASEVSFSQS
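Read-out: compound-evoked intracellular calcium rise in TRHR cells, fluo-8 dye, kinetic FDSS fluorescence at 1 s/cycle following a 10-cycle baseline. Cells cultured overnight before dye loading (30 min–1.5 h, RT).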
TRHR enhancer – allosteric enhancers of human TRH receptor; TRHR cells, fluo-8 calcium fluorescence, EC20 TRH enhancement; enhancement, % at 2 µM; 0.66% of 360,000 active; in the data active means enhancement above about 30%; further: 0% is about no effect
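Enhancer read-out: after compound pinning and an initial kinetic agonist-mode read, an EC20 of TRH (10 nM final) was injected and fluo-8 calcium signal (Ex 480/Em 530) followed at 1 s/cycle for 100 cycles in TRHR-expressing cells.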
D1 agonist – agonists of human D1 dopamine receptor; 1% of 360,000 active; HEK293 T-REx D1 cells, calcium flux, agonist mode; P21728; activation, % at 2 µM; further: 0% is about no effect
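Agonism was scored from calcium flux recorded over 180 s (1 read/s) after pintool compound addition, following a 10-cycle baseline. Cells were inducible force-coupled HEK293 TREx D1, plated overnight at 30 C and loaded with no-wash calcium dye.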
D1 potentiator – human D1 dopamine receptor positive modulation; potentiation, % at 10 µM; 0.036% of 360,000 active; P21728; HEK293 TREx D1 cells, calcium flux, dopamine EC20 potentiation; AID 504651; in the data active means potentiation above about 30%; further: 0% is about no effect
D1 antagonist – blocks dopamine activation of the human D1 receptor | P21728 | HEK293 TREx D1 cells, calcium flux, dopamine EC80; hits give low values | activity change, negative = inhibition, % at 10 µM | 3.2% of 360,000 active | AID 504652; in the data active means activity change below about -30%; further: on the % scale 0 is the no-effect control and ±100 the full control effect
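Tetracycline-induced HEK293 Trex D1 cells, force-coupled to calcium, dye-loaded; compounds added and read 180 s, then EC80 dopamine added and calcium flux tracked kinetically another 180 s.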
The depositor's hits bear a star; . = no result given; ! = not active in a repeat. Rows were chosen to be rich in hits. Some 4.7% of all compounds tested hit in one or more screens of this group. Unless noted, no stated cut-off is given here; in the data, active means activation above about 30%; inactive means the rest.

SMILES | TRHR ag | TRHR enhancer | D1 agonist | D1 potentiator | D1 antagonist
COc1ccc(-c2oc3ncn4nc(COc5cccc(C)c5C)nc4c3c2-c2ccc(OC)cc2)cc1 | -2 | 9 | 3 | -3 | -5
CCc1ccc(Sc2cc(C(=O)NCCCN3CCC(C)CC3)c3ccccc3n2)cc1 | 1 | 8 | 29 | 0 | -21
Cc1ccccc1C(=O)N1CCC(N2CCN(Cc3ccc(F)cc3)C(=O)C2=O)CC1 | 1 | -3 | 3 | 1 | 1
Brc1ccccc1OCCNCc1ccccc1 | 0 | 5 | 13 | -16 | -75*
COC(=O)C1(C)CCc2cc(OC)ccc2C1=O (stereo unspecified) | 0 | 2 | 0 | 5 | -46*
O=[N+]([O-])c1ccc(N/N=C2\CC3CC=CC23)cc1 (stereo unspecified) | 0 | -8 | 14 | -1 | -31*
CCc1cccc2c(-c3ccccc3)nc(SCC(=O)Nc3ccc(OC)cc3)nc12 | -2 | 6 | 2 | 1 | 5
Cc1c(C)n(CCc2ccccc2)c2ncnc(NCCCO)c12 | -1 | 6 | -1 | -7 | -32*
S=C1NC2=C(CCCC2=C2SCCS2)C(c2ccccc2)N1 (stereo unspecified) | 0 | 37* | 2 | -2 | 8
COC(=O)c1c(-c2ccccc2)csc1NC1=NS(=O)(=O)c2ccccc21 | 0 | 32* | 11 | 6 | -4
Cc1ccc(S(=O)(=O)c2nnn(-c3ccc(F)c(Cl)c3)c2N)cc1 | 5 | 10 | 76* | 2 | -23
COc1ccc(N2CCN(C(=O)C3CCCN(S(=O)(=O)c4ccc5c(c4)oc(=O)n5C)C3)CC2)cc1 (stereo unspecified) | 1 | -4 | 3 | -4 | -45*!
O=C1CC(NNC(=O)c2ccccc2)C(=O)N1 (stereo unspecified) | 0 | -5 | 2 | -5 | -40*
O=C1CCC/C(=N/NC(=O)c2sc3ccccc3c2Cl)C1 | 39* | 4 | 81* | -10 | -5
Cc1ccc(NC(=O)CSc2n[nH]c(-c3cccnc3)n2)c(Br)c1 | -1 | 4 | 7 | . | -32*
CCOc1ccc(S(=O)(=O)n2cnc(C)c2)cc1 | -2 | 1 | 7 | -6 | -44*
CCNC(=O)C1CCN(c2nnc(C)c3c(C)n(-c4ccc(OC)cc4)nc23)CC1 | -1 | -1 | 4 | 0 | -2
CCCNC(=O)c1nc(C)n(-c2cc(Cl)cc(Cl)c2)n1 | -1 | 0 | 1 | 5 | 7
COc1ccc(CCC(=O)Nc2c(C)n(C)n(-c3ccccc3)c2=O)cc1 | 2 | -11 | 2 | -8 | -38*
CN(C)CCNc1nc(S(=O)(=O)c2ccccc2)c(Cl)s1 | 1 | 2 | 5 | -4 | -5
Cc1ccc(C)c(N2C(=O)N(Cc3cc(=O)n4ccccc4n3)c3ccccc3S2(=O)=O)c1 | 0 | -2 | -2 | -2 | 7
Cc1ccc(NC(=O)CC(NC(=O)c2ccccc2Cl)c2ccccc2)nc1 (stereo unspecified) | 0 | -3 | 7 | . | -30*
O=C(/C=C/c1cccc(O)c1)c1cccnc1 | 1 | 5 | 1 | 0 | 10
CCOc1cc2sc(N3CCC(C(=O)Nc4ccccc4Cl)CC3)nc2cc1Br | 0 | 2 | 0 | -3 | -12
COc1ccc(-c2cc(C(=O)NCCc3ccccc3)c3c(-c4ccc(Cl)cc4)[nH]nc3n2)cc1 | 1 | -6 | 6 | -3 | 7
SMILES | TRHR ag | TRHR enhancer | D1 agonist | D1 potentiator | D1 antagonist
O=C(Cn1nc(-c2ccccc2)nc(Cc2ccccc2)c1=O)Nc1ccccc1 | 0 | 1 | 2 | -2 | -3
Cc1cc(C)nc(-n2nc(C)c3c2NC(=O)CC3c2ccccc2OC(C)C)n1 (stereo unspecified) | 0 | 1 | 2 | 0 | 51
CN(Cc1ccccc1)c1oc(COc2ccccc2F)nc1C#N | -1 | 5 | 29 | . | -33*
COc1ccc(COC(=O)C2=C(C)NC(=O)CC2c2cccc(Cl)c2Cl)cc1 (stereo unspecified) | 1 | -1 | 22 | 2 | 5
COc1cccc(NS(=O)(=O)c2c(C)nc3sccn3c2=O)c1 | 0 | -3 | 8 | 0 | -43*
Cc1ccc(CN2CCC(CNC(=O)c3cnn(-c4ccccc4)c3C3CCN(C(=O)OC(C)(C)C)CC3)CC2)cc1 | -1 | 8 | 2 | 2 | 3
COC(=O)c1cccc(-n2c(CCC(=O)O)ccc2-c2ccc(OC)cc2)c1 | 0 | 19 | 1 | -5 | 5
